Data taken from the supplement of paper PMC11732987, “Enantioselective OTUD7B fragment discovery through chemoproteomics screening and high-throughput optimisation” (Communications Chemistry, 2025).

Legend:
Test in all cases: log2 ratio of Biotin-Ahx-Ub-VS probe labelling (fragment/DMSO); higher = less target engagement (more negative = stronger competition), active = hit call of the paper (q ≤ 0.05, log2 ratio ≤ -1)
Settings in all cases: compound concentration: 200 uM; treatment time: 3 h
USP34 = USP34 (UniProt Q70CQ2)
Procedure, shortened: (§1)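 Labelling with Biotin-Ahx-Ub-VS (0.5 µM final, 1 h) followed a 3 h triplicate treatment of HEK293T lysate (495 µg per sample, Tris/CHAPS/IGEPAL buffer with protease inhibitors) with fragment at 200 µM or vehicle. Labelled DUBs were NeutrAvidin-enriched, digested with LysC and trypsin, and run by diaPASEF LC-MS/MS. The values, average log2 fragment/vehicle ratios by unpaired t-test, come from global-median-normalised Spectronaut label-free quantities. Proteins with ≥2 unique peptides were used.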

USP36 = target: T1, USP36 (UniProt Q9P275)
T1 sequence (whole entry): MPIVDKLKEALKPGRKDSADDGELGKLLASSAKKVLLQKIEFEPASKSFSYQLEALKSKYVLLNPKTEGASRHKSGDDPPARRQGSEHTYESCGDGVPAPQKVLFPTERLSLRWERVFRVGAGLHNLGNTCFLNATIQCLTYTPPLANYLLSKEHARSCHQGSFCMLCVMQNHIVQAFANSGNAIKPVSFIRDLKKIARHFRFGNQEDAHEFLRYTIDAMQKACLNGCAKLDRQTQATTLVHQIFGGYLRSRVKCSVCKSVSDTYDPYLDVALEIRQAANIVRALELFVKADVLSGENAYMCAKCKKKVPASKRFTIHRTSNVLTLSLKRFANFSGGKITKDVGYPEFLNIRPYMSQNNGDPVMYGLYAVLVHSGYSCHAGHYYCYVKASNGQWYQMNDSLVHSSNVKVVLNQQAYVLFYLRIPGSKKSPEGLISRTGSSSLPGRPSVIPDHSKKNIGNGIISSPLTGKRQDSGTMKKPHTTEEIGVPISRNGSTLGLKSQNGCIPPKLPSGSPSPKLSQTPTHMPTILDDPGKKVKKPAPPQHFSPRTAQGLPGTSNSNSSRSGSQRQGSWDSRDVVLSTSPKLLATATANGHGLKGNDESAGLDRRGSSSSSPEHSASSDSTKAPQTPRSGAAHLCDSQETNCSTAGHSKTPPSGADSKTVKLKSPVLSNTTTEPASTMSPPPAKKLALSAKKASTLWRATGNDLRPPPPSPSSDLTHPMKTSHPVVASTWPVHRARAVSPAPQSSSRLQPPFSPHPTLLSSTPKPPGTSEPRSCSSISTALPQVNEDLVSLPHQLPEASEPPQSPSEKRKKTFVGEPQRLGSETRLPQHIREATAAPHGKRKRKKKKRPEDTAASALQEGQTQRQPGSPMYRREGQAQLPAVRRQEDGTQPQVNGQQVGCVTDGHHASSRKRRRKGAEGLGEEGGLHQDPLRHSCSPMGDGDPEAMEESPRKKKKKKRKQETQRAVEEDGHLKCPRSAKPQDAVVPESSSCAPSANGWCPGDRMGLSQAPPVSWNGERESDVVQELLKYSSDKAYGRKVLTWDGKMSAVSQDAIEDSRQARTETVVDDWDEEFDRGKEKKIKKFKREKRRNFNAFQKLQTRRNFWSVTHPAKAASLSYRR
Procedure, shortened: as §1

USP38 = target: T2, USP38 (UniProt Q8NB14)
T2 sequence (whole entry): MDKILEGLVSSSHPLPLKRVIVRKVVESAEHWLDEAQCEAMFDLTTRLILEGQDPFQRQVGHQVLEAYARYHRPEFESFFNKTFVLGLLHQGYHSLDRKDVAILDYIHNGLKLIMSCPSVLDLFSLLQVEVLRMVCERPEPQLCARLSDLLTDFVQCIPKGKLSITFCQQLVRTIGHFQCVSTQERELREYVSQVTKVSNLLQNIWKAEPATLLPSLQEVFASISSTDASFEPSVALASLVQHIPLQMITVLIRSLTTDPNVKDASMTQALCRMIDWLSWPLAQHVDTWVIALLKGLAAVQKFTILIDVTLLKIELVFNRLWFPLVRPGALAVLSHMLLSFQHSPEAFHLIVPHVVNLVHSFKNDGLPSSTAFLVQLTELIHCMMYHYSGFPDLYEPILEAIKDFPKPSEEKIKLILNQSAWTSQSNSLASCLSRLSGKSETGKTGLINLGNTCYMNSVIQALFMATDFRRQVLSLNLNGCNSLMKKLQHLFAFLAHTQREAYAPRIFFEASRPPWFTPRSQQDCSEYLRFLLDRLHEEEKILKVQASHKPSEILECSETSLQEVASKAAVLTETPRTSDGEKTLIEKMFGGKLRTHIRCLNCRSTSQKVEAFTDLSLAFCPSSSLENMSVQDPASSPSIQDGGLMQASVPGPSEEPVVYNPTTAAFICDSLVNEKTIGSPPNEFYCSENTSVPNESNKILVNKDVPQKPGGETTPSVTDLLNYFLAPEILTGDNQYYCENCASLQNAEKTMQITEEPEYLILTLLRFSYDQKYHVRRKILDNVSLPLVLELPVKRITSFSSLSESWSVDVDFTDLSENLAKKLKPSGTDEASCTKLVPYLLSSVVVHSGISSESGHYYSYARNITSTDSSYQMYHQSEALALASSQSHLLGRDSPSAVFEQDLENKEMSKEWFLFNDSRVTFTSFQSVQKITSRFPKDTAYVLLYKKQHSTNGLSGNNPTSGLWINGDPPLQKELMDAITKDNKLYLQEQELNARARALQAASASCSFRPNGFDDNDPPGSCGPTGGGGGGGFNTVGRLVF
Procedure, shortened: as §1

USP39 = target: T3, USP39 (UniProt Q53GS9)
T3 sequence (whole entry): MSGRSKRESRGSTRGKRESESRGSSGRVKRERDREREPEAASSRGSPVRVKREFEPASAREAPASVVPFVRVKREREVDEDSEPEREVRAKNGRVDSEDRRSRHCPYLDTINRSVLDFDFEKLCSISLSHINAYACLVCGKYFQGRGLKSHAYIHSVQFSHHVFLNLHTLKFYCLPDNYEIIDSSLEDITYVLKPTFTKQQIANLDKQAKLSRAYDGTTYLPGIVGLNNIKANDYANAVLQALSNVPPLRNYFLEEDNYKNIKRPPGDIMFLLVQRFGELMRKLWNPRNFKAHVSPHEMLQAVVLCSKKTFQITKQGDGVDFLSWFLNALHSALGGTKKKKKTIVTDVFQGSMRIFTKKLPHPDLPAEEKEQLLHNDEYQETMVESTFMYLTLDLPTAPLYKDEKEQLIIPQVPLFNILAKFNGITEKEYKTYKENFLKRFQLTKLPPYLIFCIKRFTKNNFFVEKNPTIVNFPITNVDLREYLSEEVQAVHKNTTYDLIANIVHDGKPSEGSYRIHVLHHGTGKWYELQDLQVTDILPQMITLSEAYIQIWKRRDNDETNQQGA
Procedure, shortened: as §1

USP4 = target: T4, USP4 (UniProt Q13107)
T4 sequence (whole entry): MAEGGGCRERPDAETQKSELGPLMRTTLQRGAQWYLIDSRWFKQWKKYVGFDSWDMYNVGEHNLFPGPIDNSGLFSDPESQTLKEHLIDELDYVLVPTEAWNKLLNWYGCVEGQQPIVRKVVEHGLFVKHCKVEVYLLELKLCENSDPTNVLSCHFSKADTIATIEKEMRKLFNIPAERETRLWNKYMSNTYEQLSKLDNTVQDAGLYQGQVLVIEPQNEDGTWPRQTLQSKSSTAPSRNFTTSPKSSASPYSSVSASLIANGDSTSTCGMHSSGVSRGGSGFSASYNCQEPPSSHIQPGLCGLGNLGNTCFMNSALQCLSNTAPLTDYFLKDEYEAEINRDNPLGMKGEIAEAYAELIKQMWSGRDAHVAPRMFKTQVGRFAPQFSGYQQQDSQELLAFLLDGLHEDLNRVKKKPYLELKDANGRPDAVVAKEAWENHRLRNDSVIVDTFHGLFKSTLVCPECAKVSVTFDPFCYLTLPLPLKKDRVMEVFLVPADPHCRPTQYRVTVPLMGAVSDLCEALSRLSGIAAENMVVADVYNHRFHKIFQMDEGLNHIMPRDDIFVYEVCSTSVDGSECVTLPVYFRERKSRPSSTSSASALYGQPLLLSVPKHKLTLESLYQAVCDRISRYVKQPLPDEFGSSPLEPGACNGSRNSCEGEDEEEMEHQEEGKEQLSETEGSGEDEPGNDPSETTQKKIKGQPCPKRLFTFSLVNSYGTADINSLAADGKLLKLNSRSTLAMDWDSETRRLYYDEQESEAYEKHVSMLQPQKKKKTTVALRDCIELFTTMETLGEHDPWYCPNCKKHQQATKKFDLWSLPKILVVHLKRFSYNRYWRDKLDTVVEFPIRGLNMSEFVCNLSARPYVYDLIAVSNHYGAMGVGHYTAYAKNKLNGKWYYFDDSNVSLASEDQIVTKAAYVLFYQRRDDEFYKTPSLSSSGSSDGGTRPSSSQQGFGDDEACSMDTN
Procedure, shortened: as §1

Measured: log2 ratio of Biotin-Ahx-Ub-VS probe labelling

Chain of USP34 (Q70CQ2 whole entry, the tested form may be a part): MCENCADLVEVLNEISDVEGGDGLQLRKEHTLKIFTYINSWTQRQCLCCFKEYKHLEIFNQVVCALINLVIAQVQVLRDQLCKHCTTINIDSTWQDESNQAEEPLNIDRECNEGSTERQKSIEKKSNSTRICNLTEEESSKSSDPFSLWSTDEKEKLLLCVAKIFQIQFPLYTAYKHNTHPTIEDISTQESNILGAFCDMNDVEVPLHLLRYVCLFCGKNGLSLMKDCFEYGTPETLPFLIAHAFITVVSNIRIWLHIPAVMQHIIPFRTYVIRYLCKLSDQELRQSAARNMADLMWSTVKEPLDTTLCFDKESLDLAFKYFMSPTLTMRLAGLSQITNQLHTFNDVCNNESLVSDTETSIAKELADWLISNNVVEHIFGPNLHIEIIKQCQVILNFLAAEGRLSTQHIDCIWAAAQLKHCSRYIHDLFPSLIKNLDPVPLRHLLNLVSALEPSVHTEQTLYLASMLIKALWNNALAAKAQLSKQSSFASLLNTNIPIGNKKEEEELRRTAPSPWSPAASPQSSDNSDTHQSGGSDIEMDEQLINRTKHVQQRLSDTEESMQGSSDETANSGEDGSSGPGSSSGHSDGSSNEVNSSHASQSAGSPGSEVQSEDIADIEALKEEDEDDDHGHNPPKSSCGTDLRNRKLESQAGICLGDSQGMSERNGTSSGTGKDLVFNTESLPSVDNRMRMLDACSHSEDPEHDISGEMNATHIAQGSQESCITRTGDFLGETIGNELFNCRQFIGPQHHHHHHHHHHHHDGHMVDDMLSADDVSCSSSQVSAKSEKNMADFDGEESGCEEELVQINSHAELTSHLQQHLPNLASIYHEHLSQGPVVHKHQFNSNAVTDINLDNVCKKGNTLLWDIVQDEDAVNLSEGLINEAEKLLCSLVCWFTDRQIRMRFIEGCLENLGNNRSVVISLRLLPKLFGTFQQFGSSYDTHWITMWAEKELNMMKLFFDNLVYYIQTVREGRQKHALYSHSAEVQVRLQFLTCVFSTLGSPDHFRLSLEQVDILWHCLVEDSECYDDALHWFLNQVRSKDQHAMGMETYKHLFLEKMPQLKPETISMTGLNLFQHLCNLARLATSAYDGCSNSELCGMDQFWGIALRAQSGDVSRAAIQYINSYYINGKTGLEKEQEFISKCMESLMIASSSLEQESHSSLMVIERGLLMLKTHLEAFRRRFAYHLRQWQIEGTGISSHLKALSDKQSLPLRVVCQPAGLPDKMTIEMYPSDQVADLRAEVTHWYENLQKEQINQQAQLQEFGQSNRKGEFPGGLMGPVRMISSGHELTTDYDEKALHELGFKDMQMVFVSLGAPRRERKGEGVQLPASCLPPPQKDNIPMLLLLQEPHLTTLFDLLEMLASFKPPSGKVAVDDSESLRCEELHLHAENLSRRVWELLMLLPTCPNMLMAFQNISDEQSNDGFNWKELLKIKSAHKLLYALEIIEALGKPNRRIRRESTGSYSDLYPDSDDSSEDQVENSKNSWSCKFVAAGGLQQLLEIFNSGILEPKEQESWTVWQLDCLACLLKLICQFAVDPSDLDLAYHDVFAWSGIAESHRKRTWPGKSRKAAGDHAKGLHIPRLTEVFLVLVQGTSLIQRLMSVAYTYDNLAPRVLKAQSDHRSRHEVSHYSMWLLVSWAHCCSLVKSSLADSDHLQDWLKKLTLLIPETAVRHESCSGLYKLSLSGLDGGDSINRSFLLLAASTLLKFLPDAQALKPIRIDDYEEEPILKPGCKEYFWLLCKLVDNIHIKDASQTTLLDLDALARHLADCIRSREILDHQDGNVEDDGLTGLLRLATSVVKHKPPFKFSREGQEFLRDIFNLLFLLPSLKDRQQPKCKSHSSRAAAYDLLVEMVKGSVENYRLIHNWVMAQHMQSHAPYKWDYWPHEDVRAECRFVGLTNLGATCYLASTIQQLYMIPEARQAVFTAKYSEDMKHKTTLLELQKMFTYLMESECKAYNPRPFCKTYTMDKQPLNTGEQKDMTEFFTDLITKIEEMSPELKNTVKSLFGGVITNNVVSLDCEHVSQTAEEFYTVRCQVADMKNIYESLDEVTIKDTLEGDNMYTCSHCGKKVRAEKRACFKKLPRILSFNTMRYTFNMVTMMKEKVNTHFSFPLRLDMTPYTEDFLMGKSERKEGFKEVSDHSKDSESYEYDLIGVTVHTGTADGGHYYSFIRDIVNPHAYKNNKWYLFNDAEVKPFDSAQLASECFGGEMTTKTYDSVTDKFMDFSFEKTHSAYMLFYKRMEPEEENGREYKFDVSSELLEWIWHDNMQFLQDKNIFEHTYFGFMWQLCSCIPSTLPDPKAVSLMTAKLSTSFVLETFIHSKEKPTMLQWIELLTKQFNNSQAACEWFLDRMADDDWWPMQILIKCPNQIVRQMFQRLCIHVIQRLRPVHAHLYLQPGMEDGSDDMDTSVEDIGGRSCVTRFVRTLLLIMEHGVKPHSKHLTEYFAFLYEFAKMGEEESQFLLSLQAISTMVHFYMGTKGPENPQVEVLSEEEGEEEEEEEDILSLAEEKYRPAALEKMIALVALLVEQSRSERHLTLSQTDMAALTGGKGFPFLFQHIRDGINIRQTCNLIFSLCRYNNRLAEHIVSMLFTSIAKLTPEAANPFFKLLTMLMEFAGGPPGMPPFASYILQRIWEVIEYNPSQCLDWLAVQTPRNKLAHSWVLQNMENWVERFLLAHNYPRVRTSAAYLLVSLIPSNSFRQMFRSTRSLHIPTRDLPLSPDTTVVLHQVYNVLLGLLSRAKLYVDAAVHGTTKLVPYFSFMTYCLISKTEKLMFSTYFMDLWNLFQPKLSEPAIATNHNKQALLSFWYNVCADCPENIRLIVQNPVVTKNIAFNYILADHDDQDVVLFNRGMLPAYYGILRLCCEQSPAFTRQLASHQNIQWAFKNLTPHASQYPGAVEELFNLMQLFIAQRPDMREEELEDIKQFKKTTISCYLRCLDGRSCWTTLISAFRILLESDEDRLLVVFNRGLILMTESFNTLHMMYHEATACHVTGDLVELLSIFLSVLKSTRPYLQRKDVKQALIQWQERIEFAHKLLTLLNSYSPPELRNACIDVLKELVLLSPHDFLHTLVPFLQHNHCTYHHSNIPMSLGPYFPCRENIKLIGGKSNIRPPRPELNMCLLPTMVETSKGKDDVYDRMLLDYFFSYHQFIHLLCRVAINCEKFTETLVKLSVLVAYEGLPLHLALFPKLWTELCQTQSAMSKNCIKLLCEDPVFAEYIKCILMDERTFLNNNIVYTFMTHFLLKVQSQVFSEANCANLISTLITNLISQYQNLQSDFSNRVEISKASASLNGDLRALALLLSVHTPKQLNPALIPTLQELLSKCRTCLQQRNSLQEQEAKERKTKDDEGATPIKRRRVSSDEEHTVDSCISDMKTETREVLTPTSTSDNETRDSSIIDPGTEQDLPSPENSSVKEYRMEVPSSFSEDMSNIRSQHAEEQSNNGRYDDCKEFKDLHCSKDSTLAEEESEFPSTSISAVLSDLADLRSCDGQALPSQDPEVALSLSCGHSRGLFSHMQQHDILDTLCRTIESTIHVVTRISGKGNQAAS

O=C(CCl)N1CCC(c2nc3ccccc3o2)CC1
inactive: USP34 -0.0485 | USP36 -0.24 | USP38 -0.183 | USP39 0.016 | USP4 -0.231
